In the library only some 22% were active in any assay of this set; here they are far more common.
Measles CPE – compounds protecting cells from measles virus cytopathic effect, primary screen, measles RdRp inhibitor project, single point, MLSMR library, absorbance | Measles virus-infected cells, CPE protection | 140,000 tested, 1.5% active | protection (pct of control), % at 4 µM; in the data active = protection mostly above about 24%, no sharp cut-off; inactive = mostly below about 26%
CYP2C9 inhib – blockers of cytochrome P450 2C9 activity – biochemical, luminescence, ADME assay, primary screen; CYP2C9 Supersomes, luciferin-H conversion; P11712; 96,000 tested, 20% active; AID 777, 2007; inhibition, % at 5 µM;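 active = blocking of liver enzyme CYP2C9 beyond about 50% at 5 µM, limit read from the data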
CYP2C19 inhib – blockers of cytochrome P450 2C19 activity – biochemical, luminescence, ADME assay, primary screen | CYP2C19 Supersomes, luciferin-H EGE luminescence, 30 min | inhibition, % at 5 µM | 96,000 tested, 21% active;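 active = CYP2C19 inhibition above a set limit at 5 µM in the primary screen, cut at about 50% in these data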;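 note: plate controls were negative control wells for no effect and 2.5 mM tranylcypromine positive control for full effect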
Target sequence (P33261 whole entry, looked up): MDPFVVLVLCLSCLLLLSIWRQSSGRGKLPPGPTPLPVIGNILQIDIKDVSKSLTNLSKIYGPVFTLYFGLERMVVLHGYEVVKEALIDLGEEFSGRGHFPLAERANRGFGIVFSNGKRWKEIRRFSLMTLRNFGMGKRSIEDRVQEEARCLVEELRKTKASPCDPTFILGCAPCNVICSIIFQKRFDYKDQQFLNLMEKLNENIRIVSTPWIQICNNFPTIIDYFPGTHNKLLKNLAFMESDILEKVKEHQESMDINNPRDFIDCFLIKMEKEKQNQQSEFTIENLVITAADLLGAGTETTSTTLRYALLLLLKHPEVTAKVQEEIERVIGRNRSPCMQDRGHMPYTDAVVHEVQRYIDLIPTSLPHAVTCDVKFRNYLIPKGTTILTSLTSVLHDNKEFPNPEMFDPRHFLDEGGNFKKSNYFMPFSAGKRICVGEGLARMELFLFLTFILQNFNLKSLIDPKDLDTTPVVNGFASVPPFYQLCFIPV
CYP2C9 act – human CYP2C9 activators, primary screen, biochemical, luminescence. recombinant CYP2C9, luciferin-H conversion; stronger effect = higher value; factor 1 = untreated enzyme, 0 = blocked. 96,000 tested, 1.4% active. activation factor at 5 µM. Cytochrome P450 2C9 (Homo sapiens), P11712. AID 1024, 2008;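 active = activation factor of 2 or more for CYP2C9 at a 5 µM dose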;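 note: 0 = sulfaphenazole-blocked wells and 1 = vehicle-only wells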
CYP2C19 activ – human CYP2C19 activators, primary screen, biochemical, luminescence; recombinant CYP2C19, luciferin-H EGE luminescence; stronger effect = higher value; 0 = fully inhibited enzyme, 1 = untreated enzyme; activation factor at 5 µM; 96,000 tested, under 10 active; AID 1025, 2008;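 active = activation factor of at least 2 at 5 µM in the primary screen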;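 note: 0 = wells with 2.5 mM tranylcypromine and 1 = vehicle-only wells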
An asterisk follows results filed as active; . = not tested or not shown.

SMILES | Measles CPE | CYP2C9 inhib | CYP2C19 inhib | CYP2C9 act | CYP2C19 activ
N#Cc1c(-c2ccc(F)cc2)nc2n(c1=O)CCS2 | 8 | -3 | 19 | 1 | 0.8
Cc1ccc2nc(SCC(=O)Nc3ccc4sc(C)nc4c3)c(C#N)cc2c1 | 4 | 10 | 10 | 0.9 | 0.9
Cc1c(C#N)c(N)c(C(=O)c2ccccc2)n1Cc1ccccc1 | 3 | 76* | 99* | 0.2 | 0
Cc1ccc(-c2nc3n(n2)Cc2ccccc2-3)cc1 | 7 | . | . | . | .
O=C(c1ccco1)N1CCN(C(=O)c2ccccc2Oc2ccccc2)CC1 | 13 | . | . | . | .
c1ccc(N2CCCCC2)c(NC2=NCCC2)c1 | 17 | 18 | 6 | 0.8 | 0.9
Cc1nc(C)c(-c2nnc(-c3ccc(C(C)(C)C)cc3)o2)cc1C(=O)NN | 18 | . | . | . | .
Cc1sc(NC(=O)c2ccco2)c(C(c2cccnc2)N2CCC(C)CC2)c1C (centres undefined) | 9 | 76* | 88* | 0.2 | 0.1
CCn1c(=O)n(CC(=O)N(C)Cc2ccccc2)c(=O)c2ccccc21 | 23 | 16 | 65* | 0.8 | 0.4
Cn1nc(-c2ccc(C(=O)NCC3CCCO3)cc2)c2ccccc2c1=O (centres undefined) | . | 13 | 29 | 0.9 | 0.7
Cc1oc(-c2cccc(Cl)c2)nc1CN1CCCC(C(=O)NC(C)c2ccc3c(c2)OCCO3)C1 (centres undefined) | 8 | 81* | 87* | 0.2 | 0.1
N#CCCN(Cc1cccnc1)S(=O)(=O)c1ccc(S(=O)(=O)NC2CCCCC2)cc1 | 1 | 40 | 59* | 0.6 | 0.4
Cc1cc(C(=O)CSc2nnc(C3COc4ccccc4O3)n2C)c(C)n1-c1ccc(F)cc1 (centres undefined) | 16 | 50* | 49 | 0.5 | 0.5
O=C(OCC(=O)N1CCCCCC1)c1n[nH]c(=O)c2ccccc12 | 17 | -1 | 17 | 1 | 0.8
C(=C\c1ccccc1)/C=N/n1cnnc1 | 8 | 28 | 84* | 0.7 | 0.2
O=C(c1ccc(S(=O)(=O)N2CCCC2)cc1)N1CCCc2ccccc21 | 36* | 88* | 97* | 0.1 | 0
COc1ccc(NC(=O)C2OCCc3ccccc32)c(OC)c1 (centres undefined) | 0 | 0 | 91* | 1 | 0.1
Cc1ccc(C2=NN3C(C(=O)c4ccccc4)Oc4ccccc4C3C2)cc1 (centres undefined) | 5 | 70* | 82* | 0.3 | 0.2
O=C(Nc1cccc(C(F)(F)F)c1)Nc1ccc(N2CCCC2)c(S(=O)(=O)Nc2ccccc2Cl)c1 | 2 | . | . | . | .
Cc1nnc2ccc(Oc3ccc(-c4ccccc4)cc3)nn12 | 4 | 22 | 16 | 0.8 | 0.8
O=C(Cn1c(-c2cscn2)nc2ccccc21)Nc1ccc2ccccc2c1 | 26 | 63* | 39 | 0.4 | 0.6
COc1cccc(NC(=O)Cc2ccccc2)c1 | 24 | 31 | 94* | 0.7 | 0.1
CC(C)C1Oc2ccccc2N(CC(=O)NCCCN2C(C)CCCC2C)C1=O (centres undefined) | 3 | -2 | -3 | 1 | 1
COCc1nnc(NS(=O)(=O)c2c(C)cc(C)cc2C)s1 | 11 | 84* | 5 | 0.2 | 1
CN1C(=O)CSc2ccc(NC(=O)Nc3ccccn3)cc21 | 16 | -9 | 0 | 1.1 | 1
SMILES | Measles CPE | CYP2C9 inhib | CYP2C19 inhib | CYP2C9 act | CYP2C19 activ
CC1(C)C2CC=C(/C=N/NC(=O)c3ccccc3Br)C1C2 (centres undefined) | 12 | . | . | . | .
COc1ccc(CCNC(=O)c2ccc(NS(=O)(=O)c3c(C)noc3C)cc2)cc1OC | 0 | 64* | 11 | 0.4 | 0.9
Cc1cc(=O)n2nc(-c3ccccc3)sc2n1 | . | -13 | -11 | 1.1 | 1.1
COc1ccc([N+](=O)[O-])cc1NC(=O)CC(C)c1ccccc1 (centres undefined) | 15 | -48 | 72* | 1.5 | 0.3
CCOc1ccc(NC(=O)CSc2nc3[nH]ncc3c(=O)n2-c2ccccc2OC)cc1 | 9 | . | . | . | .
CC(=O)C1=C(C)NC(SCC(=O)c2ccc(F)cc2)=C(C#N)C1c1ccco1 (centres undefined) | 6 | 80* | 98* | 0.2 | 0
COC(=O)C(C)(C)ONC(=O)Nc1ccc(C)cc1 | 4 | . | . | . | .
N#Cc1ccsc1NC(=O)CSc1nnc(-c2ccccc2)o1 | 1 | 85* | 28 | 0.2 | 0.7
OC(COc1ccc2ccccc2c1Br)Cn1ccnc1 (centres undefined) | 4 | 96* | 99* | 0 | 0
COc1ccc(-c2noc(C3CCCN(C(=O)c4ccccc4OC)C3)n2)cc1OC (centres undefined) | 9 | 17 | 5 | 0.8 | 1
O=C(NC(NC(=S)Nc1ccccc1C(=O)O)C(Cl)(Cl)Cl)c1cccc([N+](=O)[O-])c1 (centres undefined) | 16 | 71* | -5 | 0.3 | 1
Nn1c(SCc2ccccc2)nnc1-c1ccccn1 | 10 | -13 | 17 | 1.1 | 0.8
COc1ccccc1NS(=O)(=O)c1cccc(N=C2N=C(N)c3ccccc32)c1 | 4 | . | . | . | .
COCCOC(=O)C1=C(C)N=C2SCCC(=O)N2C1/C=C/c1ccccc1 (centres undefined) | 34 | 93* | 81* | 0.1 | 0.2
Cc1cc(C(=O)CSc2ccc(F)cc2)cc(C)c1OC(=S)N(C)C | 5 | 81* | 94* | 0.2 | 0.1
COC(=O)c1[nH]c2ccccc2c1NC(=O)CN1CCN(c2cccc(OC)c2)C(C)C1 (centres undefined) | 14 | 35 | 18 | 0.6 | 0.8
COc1ccc(Cc2nn3c(-c4ccccc4OC)nnc3s2)cc1 | 3 | 60* | 82* | 0.4 | 0.2
C=CCn1c(SCc2csc(C)n2)nc2sc3c(c2c1=O)CCCC3 | 4 | 50* | 21 | 0.5 | 0.8
COc1ccc(Cl)cc1NC(=S)NCCc1c[nH]c2ccccc12 | 11 | -130 | 92* | 2.3* | 0.1
COc1ccc(S(=O)(=O)N(C)CC(=O)NCCC2=CCCCC2)cc1 | 5 | -136 | 32 | 2.4* | 0.7
Cc1ccc(/C=N/N2CCN(C3c4ccccc4-c4ccccc43)CC2)s1 | 8 | . | . | . | .
O=C(Cc1ccccc1)NC(=S)Nc1ccc2oc(-c3ccccc3)nc2c1 | 15 | . | . | . | .
O=C(Nc1ccc2c(c1)OCO2)C1CCCN(S(=O)(=O)c2cccs2)C1 (centres undefined) | 22 | 68* | 53* | 0.3 | 0.5
Cc1ccc(OCCn2c(C)c(/C=N/n3cnnc3)c3ccccc32)cc1 | 8 | 89* | 86* | 0.1 | 0.1
O=c1[nH]c(=O)n(Cc2ccco2)c2c1C(C(F)(F)F)(C(F)(F)F)N=C(C1CCCCC1)N2 | 13 | 3 | 10 | 1 | 0.9
